Assay outcomes as filed in PubChem.
This excerpt belongs to a sample that is enriched for hits.
IDE exosite FP – exo-site inhibitors of human insulin-degrading enzyme; P14735; purified IDE, FL-6b probe fluorescence polarization; active compounds read low; z-score at 20 µM; hit rate 6.3% among 17,000;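 active = z-score of -3 or lower, meaning strong loss of probe binding signal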;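 also: His-tagged human IDE residues 42-1019 made in E. coli with 30 nM FL-6b probe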
An asterisk follows results filed as active.

SMILES	IDE exosite FP
COc1ccc(C(=O)Nc2ccc3c(c2)C(=O)N(C)[C@H]2CC[C@@H](CC(=O)NCC4CC4)O[C@@H]2CO3)cc1	0.56
O=C(c1ccncc1)N1CC(=O)N2[C@@H](CO)[C@@H](c3ccc(-c4ccccc4)cc3)[C@@H]2C1	3.3
Cc1ccccc1-c1ccc([C@@H]2[C@@H](CO)N3C(=O)CN(C(=O)c4cccnc4)C[C@@H]23)cc1	-13*
Cc1cccc(-c2ccc([C@H]3[C@H]4CN(C(=O)c5ccc6c(c5)OCO6)CC(=O)N4[C@H]3CO)cc2)c1	-2.5
O=C(Nc1cccc(F)c1)N1CC(=O)N2[C@H](CO)[C@@H](c3ccc(-c4ccc(F)cc4)cc3)[C@@H]2C1	2.9
CCC(=O)NC[C@@H]1[C@H](c2ccccc2)[C@@H](CO)N1C(=O)C1CC1	3.8
COc1ccc(NC(=O)N(C)C[C@@H]2OCc3cnnn3CCCC(=O)N([C@@H](C)CO)C[C@@H]2C)c(OC)c1	-0.98
COCC(=O)N1[C@@H](C#N)[C@@H](c2ccccc2)[C@@H]1CO	1.6
C/C=C/c1ccc([C@H]2[C@@H](CO)N3CCCCN(S(=O)(=O)c4ccccc4)C[C@@H]23)cc1	5.3
CCCC#Cc1ccc([C@@H]2[C@H](CO)N3CCCCN(S(C)(=O)=O)C[C@@H]23)cc1	-1.6
OC[C@H]1[C@@H](c2ccc(C#CC3CCCC3)cc2)[C@@H]2CN(CCC(F)(F)F)CCCCN12	3.8
COCCN(C[C@@H]1[C@@H](c2ccccc2)[C@H](CO)N1C(=O)C1CCC1)C(C)=O	2.6
OC[C@@H]1[C@H](c2ccc(-c3ccccc3F)cc2)[C@H]2CN(Cc3cccnc3)CCCCN12	0.37
CN(C)C(=O)c1cccc(-c2ccc([C@@H]3[C@@H](CO)N4C(=O)CN(C(=O)C5CCC5)C[C@@H]34)cc2)c1	1.5
O=C(c1cccnc1)N1CC(=O)N2[C@@H](CO)[C@@H](c3ccc(-c4cccnc4)cc3)[C@@H]2C1	2.6
C[C@@H](NC(=O)C[C@H]1CC[C@@H]2[C@@H](COc3ccc(NS(=O)(=O)c4ccc(Cl)cc4)cc3C(=O)N2C)O1)c1ccccc1	-0.56
CCCC#Cc1ccc([C@@H]2[C@H](CO)N3CCCCN(Cc4cncnc4)C[C@@H]23)cc1	0.051
CC(C)C#Cc1ccc([C@@H]2[C@@H](CO)N3C(=O)CN(C(=O)Cc4ccccc4)C[C@@H]23)cc1	-0.68
CCCNC(=O)N1CC2(C1)[C@@H](c1ccccc1)[C@H](CO)N2C(=O)CC1CC1	1.1
N#Cc1ccc(-c2ccc([C@@H]3[C@H]4CN(C(=O)C5CCCCC5)CC(=O)N4[C@H]3CO)cc2)cc1	0.14
Cc1ccccc1-c1ccc([C@H]2[C@H]3CN(C(=O)CN4CCOCC4)CCCCN3[C@H]2CO)cc1	-2.2
O=C(NC1CCCC1)N1CCCCN2[C@H](C1)[C@H](c1ccc(-c3ccncc3)cc1)[C@@H]2CO	2.9
COc1ccc2c3c([nH]c2c1)[C@H](CO)N(C(C)=O)CC31CCN(C(C)=O)CC1	-0.41
O=C(c1ccc(F)cc1)N1CC(=O)N2[C@@H](CO)[C@H](c3ccc(-c4ccccc4F)cc3)[C@@H]2C1	2.1
C/C=C/c1ccc(C2[C@H]3CNC[C@@H]2N3Cc2cc(F)ccc2F)cc1 (stereo not given in full)	0.55
SMILES	IDE exosite FP
CCCC(=O)N1CCC2(CC1)CN(Cc1ccc(Cl)cc1)[C@H](CO)c1[nH]c3cc(OC)ccc3c12	-3.6*
COc1ccccc1-c1ccccc1[C@@H]1[C@@H](CO)N(C(=O)C2CCOCC2)[C@H]1C#N	-0.76
CS(=O)(=O)N1CC(=O)N2[C@H](C1)[C@@H](c1ccc(C#Cc3cccc(F)c3)cc1)[C@@H]2CO	0.91
O=C(C1CCCCC1)N1CC(=O)N2[C@@H](CO)[C@H](c3ccc(-c4cccnc4)cc3)[C@@H]2C1	1.4
CCCC#Cc1ccc([C@H]2[C@H]3CN(S(=O)(=O)CC)CCCCN3[C@H]2CO)cc1	2.3
O=C(CC1CC1)N1CC2(C1)[C@H](c1ccccc1)[C@@H](CO)N2Cc1ccccn1	1.4
CCS(=O)(=O)N1[C@H](CO)[C@@H](c2ccc(-c3cccc(F)c3)cc2)[C@@H]1C#N	-2.4
O=C(CN1CCOCC1)N1CCCCN2[C@@H](CO)[C@H](c3ccc(Br)cc3)[C@@H]2C1	-0.96
C/C=C/c1ccc([C@@H]2[C@@H](CO)N(S(C)(=O)=O)[C@H]2CN(C)C(=O)CC)cc1	-0.62
O=C(c1cccnc1)N1CC(=O)N2[C@@H](CO)[C@@H](c3ccc(/C=C/c4ccccc4)cc3)[C@@H]2C1	-8.6*
N#C[C@H]1[C@H](c2ccc(C#CCC3CCCC3)cc2)[C@@H](CO)N1C(=O)c1ccccn1	2.5
COc1ccc(-c2ccc([C@@H]3[C@H](CO)N4C(=O)CN(C(=O)c5cccnc5)C[C@@H]34)cc2)cc1	-1.5
COc1ccccc1-c1ccc([C@H]2[C@@H](CO)N3CCCCN(C(=O)NC4CCCC4)C[C@H]23)cc1	-19*
COc1ccc(C#Cc2ccc([C@H]3[C@@H](CO)N4CCCCN(C(=O)c5ccncc5)C[C@@H]34)cc2)cc1	-6.6*
N#C[C@H]1[C@@H](c2ccc(-c3ccccc3F)cc2)[C@H](CO)N1C(=O)C1CCC1	-0.67
COc1ccc(NC(=O)N[C@H]2CC[C@H](CCNC(=O)CN3CCOCC3)O[C@@H]2CO)cc1	0.23
CCOC(=O)c1cc2c(c(-c3cccc(Br)c3)n1)[C@H](CCO)N(C(=O)NC(C)C)C2	-0.3
CCC(=O)N1CC(=O)N2[C@@H](CO)[C@@H](c3ccc(C#Cc4cccc(F)c4)cc3)[C@@H]2C1	-4.1*
CN1C(=O)c2cc(NS(=O)(=O)c3ccccc3F)ccc2OC[C@H]2O[C@H](CC(=O)NC3Cc4ccccc4C3)CC[C@@H]21	-0.59
CC(C)(C)[S@@](=O)N1Cc2cc(C(=O)NCC(F)(F)F)nc(-c3cccc(-c4cccc(F)c4)c3)c2[C@H]1CCO	0.62
N#C[C@@H]1[C@@H](c2ccc(C#Cc3ccccc3F)cc2)[C@@H](CO)N1C(=O)C1CCCCC1	2.9
CCC(=O)N1CC(=O)N2[C@H](CO)[C@H](c3ccc(C#CCc4ccccc4)cc3)[C@@H]2C1	-5.8*
COc1cccc(-c2ccc([C@H]3[C@H]4CN(C(=O)C5CCC5)CC(=O)N4[C@H]3CO)cc2)c1	-5.7*
C[C@@H]1CN([C@H](C)CO)C(=O)c2cc(NC(=O)Nc3cccc4ccccc34)ccc2O[C@@H](C)CCCCO[C@H]1CN(C)Cc1ccc(C(F)(F)F)cc1	0.032
CN(C)CC#Cc1ccc([C@@H]2[C@H]3CN(C(=O)c4ccccc4)CC(=O)N3[C@H]2CO)cc1	3.6
SMILES	IDE exosite FP
CCCC#Cc1ccc([C@H]2[C@@H](CO)N3C(=O)CN(C(=O)c4ccccn4)C[C@H]23)cc1	3.1
CCS(=O)(=O)N1CCCCN2[C@H](C1)[C@@H](c1ccc(C#Cc3ccccc3OC)cc1)[C@@H]2CO	-9.5*
O=C(c1cnccn1)N1CC(=O)N2[C@@H](CO)[C@H](c3ccc(-c4ccccc4)cc3)[C@@H]2C1	-3.8*
CN(C)CC(=O)N1C[C@@H]2N[C@H](C1)C2c1ccc(C2=CCCCC2)cc1 (stereo not given in full)	0.7
COc1ccccc1NC(=O)N1CC(=O)N2[C@H](C1)[C@@H](c1ccc(C#CC3CC3)cc1)[C@@H]2CO	1.2
COc1ccc(C[C@H]2CCn3nncc3COC[C@H](c3ccccc3)NC2=O)cc1	1.5
O=C(Nc1ccccc1F)N1CCCCN2[C@H](C1)[C@@H](c1ccc(/C=C/c3ccccc3)cc1)[C@@H]2CO	-2.7
